# Rows were chosen to be rich in hits. Some 5.6% of all compounds tested hit in one or more screens of this group.
# H9c2 protect = modulators protecting cardiomyocytes from myocardial damage; H9c2 cardiomyocytes, H2O2 injury protection, ATPLite, 2 h; protection from H2O2 cell death, % at 20 µM; 0.63% of 360,000 active; AID 588492;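 active = compounds giving at least 50% protection of heart cells from peroxide-induced death in the single-dose screen, raw or plate-pattern-corrected value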;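 note: 0% = DMSO wells with peroxide and 100% = DMSO wells without peroxide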
# M18AAP inhibitor = PfM18AAP enzyme inhibition. recombinant PfM18AAP, H-Glu-NHMec fluorogenic cleavage. inhibition, % at 7.35 µM. 1.2% of 290,000 active. AID 1822;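 active = inhibition above the campaign mean inhibition over all tested compounds plus 3 SD, cut at about 28% in these data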;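 note: 0% = plate median of test compound wells and 100% = 2 mM ZnCl2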
# PHOSPHO1 block = PHOSPHO1 (human) inhibition | Q8TCT1 | recombinant PHOSPHO1, absorbance phosphatase assay | inhibition, % at 13.3 µM | 1.1% of 290,000 active | AID 1565; in the data active = inhibition above about 60%
# Target sequence (Q8TCT1 whole entry, looked up): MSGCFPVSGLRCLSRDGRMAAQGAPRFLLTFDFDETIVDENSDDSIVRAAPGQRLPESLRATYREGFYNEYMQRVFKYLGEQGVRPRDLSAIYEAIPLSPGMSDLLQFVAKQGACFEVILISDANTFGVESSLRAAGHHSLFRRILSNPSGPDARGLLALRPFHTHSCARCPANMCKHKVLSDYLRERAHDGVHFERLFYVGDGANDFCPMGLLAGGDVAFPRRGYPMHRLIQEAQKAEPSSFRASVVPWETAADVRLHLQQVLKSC
# PfG6PD inh = PfG6PD (Plasmodium falciparum) enzyme inhibition; PfGluPho enzyme, NADPH resazurin-diaphorase fluorescence; inhibition, % at 20 µM; 0.78% of 350,000 active; AID 504690;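 active = inhibition reaching at least a set limit at 20 µM in the primary screen, cut at about 59% in these data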;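 note: 0% = DMSO wells with substrate and 100% = DMSO wells lacking glucose-6-phosphate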
# ALR H2O2 inh = blocks human ALR sulfhydryl oxidase activity. P55789. purified ALR, DTT oxidation, H2O2 HRP-luminol luminescence. inhibition, % (test concentration not listed). 3.8% of 290,000 active;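 active = mean replicate inhibition above about 79%, with every replicate also reaching it, limit read from the data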
# Numbers without * were called inactive; nt = not tested or not shown.
SMILES,H9c2 protect,M18AAP inhibitor,PHOSPHO1 block,PfG6PD inh,ALR H2O2 inh
O=C(O)c1cccc(Nc2nc(Nc3ccccc3)nc(N3CCCC3)n2)c1,2,6,1,-23,95*
Cc1[nH]c2ccccc2c1N=Nc1ccccc1F,-13,1,-13,20,99*
COc1ccccc1/C=C/CN1CCC(n2nccc2NC(=O)C2CC2)CC1,-2,5,63*,-9,-1
Cc1ccc(Oc2ccc(C(F)(F)F)cc2[N+](=O)[O-])c([N+](=O)[O-])n1,0,-1,46,8,-8
CC(=O)Nc1ccc(-c2csc(N/N=C\c3ccncc3)n2)cc1,16,9,22,35,99*
Nc1ccc2nc(-c3ccc(-c4nc5ccc(N)cc5[nH]4)cc3)[nH]c2c1,nt,16,27,4,99*
C=CCNc1nc2c(c(=O)n(C)c(=O)n2C)n1Cc1ccc(F)cc1,-10,-3,5,10,-1
COc1ccc(N2CCN(CCNC(=O)CCNS(=O)(=O)c3cccs3)CC2)cc1,-7,2,-7,0,93*
Cc1cc(N=Cc2c(O)ccc3cc(Br)ccc23)no1,66*,-10,-1,9,-97
O=C1CCCCC/C1=N/Nc1ccc(OCc2ccccc2)cc1,-13,1,-73,4,99*
CSCCC(NC(=O)c1ccccc1Cl)C(=O)NCCOc1ccc(C)cc1 (configuration not stated),0,nt,nt,-4,nt
CCOc1ccc(-c2cnc(N)n2C)cc1,10,-3,0,-9,-4
CCOc1ccc(CCNc2nc3ccccc3n3cnnc23)cc1OCC,-2,0,16,0,3
O=C(CSc1nnc(-c2ccncc2)n1Cc1ccco1)Nc1cccc(O)c1,6,4,36,-7,3
C=CCSC1=C(C#N)C(c2ccccc2OCC)C(C#N)C(=O)N1 (configuration not stated),0,-1,89*,-51,9
CC(C)COP(=O)(OCC(C)C)C(O)c1ccc(N(C)C)cc1 (configuration not stated),-2,10,37,15,92*
COCCn1c(SCC(=O)Nc2ccc(F)cc2)nc2c(c1=O)SCC2,1,nt,nt,-14,nt
COc1ccc(/C=C2\SC(N3CCc4ccccc4C3)=NC2=O)cc1,1,2,0,-2,-3
CCN(CC)CCCNc1nc2cc(OC)c(OC)cc2c2nc(-c3cccnc3)nn12,12,2,-66,8,-4
COc1ccc(/C=N/Nc2nc(N3CCCC3)nc(N3CCCC3)n2)cc1,33,12,5,-9,10
Oc1cccc(NC(=S)N=Nc2c(O)[nH]c3ccccc23)c1,23,23,-3,-9,99*
CN(C(=O)c1ccccc1)C(=O)c1ccccc1,4,nt,nt,-8,nt
CC(NC(=O)c1ccccc1)C(=O)N/N=C/c1ccc(O)cc1 (configuration not stated),-1,7,-27,-4,99*
N#C/C(=C\Nc1ccc2c(c1)OCCO2)c1nc(-c2ccccc2)cs1,-10,0,-12,-17,-4
COc1cccc(NC(=O)C(C)Sc2nnc(C3CC3)n2C2CC2)c1 (configuration not stated),1,nt,nt,13,nt
SMILES,H9c2 protect,M18AAP inhibitor,PHOSPHO1 block,PfG6PD inh,ALR H2O2 inh
CCOC(=O)CC1CCCCN1C(=O)CCCn1nnnc1CN1CCOCC1 (configuration not stated),5,-6,14,-14,0
CCN(CC(=O)Nc1cc(S(=O)(=O)N2CCOCC2)ccc1C)Cc1ccccc1,-9,nt,nt,-3,0
O=C(N/N=C/c1cc(Cl)cc([N+](=O)[O-])c1O)c1ccccc1NS(=O)(=O)c1cccs1,50*,0,-12,-53,10
CC1CCN(CCCn2c(=S)[nH]c3c(sc4ccccc43)c2=O)CC1,-4,12,37,25,25
O=C(CC1Sc2ncnn2C1=O)Nc1ccccc1 (configuration not stated),-16,-13,94*,7,6
COc1cc(NC(=O)CSc2nc3[nH]ncc3c(=O)n2-c2ccc(Cl)cc2)cc(OC)c1,-2,12,2,15,0
COc1ccc(C(=O)NCc2nnc(SCC(=O)N3CCCC3)o2)cc1,-2,2,-1,-3,-5
COc1ccc(N2CCN(C(=O)c3ccc(C)cc3Cl)CC2)cc1,-2,-1,-36,0,92*
CC[C@H](C)C(C(=O)N1CCN(C(=O)OC(C)(C)C)CC1)n1cc(C(Cc2ccc(O)cc2)NC(=O)OC(C)(C)C)nn1 (some centres not stated),51*,3,18,2,18

# Source: PubChem BioAssay
